Many of the other results were omitted from the sample, so hits are more common in it than they were.
Six1-Eya2 blk: Six1/Eya2 interaction inhibition; AlphaScreen GST-Six1/His-Eya2 binding, biochemical; active compounds read low; activity change, % (no concentration beside the values); 360,000 tested, 0.56% active; AID 651725
Target sequence (O00167 whole entry, looked up): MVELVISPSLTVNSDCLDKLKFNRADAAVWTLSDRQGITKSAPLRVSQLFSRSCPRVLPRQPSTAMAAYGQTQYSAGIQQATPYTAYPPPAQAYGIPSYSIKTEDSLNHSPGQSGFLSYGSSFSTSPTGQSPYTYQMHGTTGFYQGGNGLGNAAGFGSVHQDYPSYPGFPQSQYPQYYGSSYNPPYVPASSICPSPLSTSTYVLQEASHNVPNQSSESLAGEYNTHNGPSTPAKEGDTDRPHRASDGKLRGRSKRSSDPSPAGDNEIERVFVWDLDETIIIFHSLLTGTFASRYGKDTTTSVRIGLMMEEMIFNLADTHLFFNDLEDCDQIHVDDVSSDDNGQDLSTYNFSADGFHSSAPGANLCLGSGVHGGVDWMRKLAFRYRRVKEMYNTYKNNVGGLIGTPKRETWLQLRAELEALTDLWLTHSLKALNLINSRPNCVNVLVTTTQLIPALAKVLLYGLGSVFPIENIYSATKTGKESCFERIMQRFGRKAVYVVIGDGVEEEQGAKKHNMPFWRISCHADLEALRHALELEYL
Target sequence (Q15475 whole entry, looked up): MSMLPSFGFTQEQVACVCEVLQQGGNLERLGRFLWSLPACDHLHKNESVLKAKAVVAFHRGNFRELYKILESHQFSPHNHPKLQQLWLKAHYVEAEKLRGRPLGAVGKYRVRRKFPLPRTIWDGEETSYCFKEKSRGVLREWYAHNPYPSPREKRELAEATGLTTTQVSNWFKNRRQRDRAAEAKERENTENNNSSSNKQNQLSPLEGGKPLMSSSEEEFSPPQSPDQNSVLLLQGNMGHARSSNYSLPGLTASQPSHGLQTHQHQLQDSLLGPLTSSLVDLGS
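GST-Six1 + His-Eya2 (5X stock: 250/500 nM); Tris pH 8.0, 300 mM NaCl, 0.05% BSA, 0.02% Tween 20; GSH donor/Ni acceptor beads; 1 h 37 °C dark; AlphaScreen readout.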
L3MBTL1 inh: blocks human L3MBTL1; Q9Y468; AlphaScreen L3MBTL1–H3K9me1 peptide binding; Potency, µM (doses to about 57.1 µM), for inactives: top-dose activity, negative = inhibition, actives largely listed as inhibitors; 230,000 tested, 0.66% active; AID 485360; active means well fitted inhibition curve with a large enough effect; inconclusive means small, poorly fitted or top-dose-only effect; inactive means no such curve, though single readings can be large or run the other way; further: potency means the concentration at half of the fitted maximal effect; nearly all actives have a fitted effect of over 60% in size
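Read-out is AlphaScreen signal from streptavidin donor and nickel chelate acceptor beads (10 ug/mL final each) bridging L3MBTL1 (50 nM) and biotinylated K9-monomethylated H3(1-15) peptide (75 nM), after 30 min compound exposure at room temperature.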
KDM4E inh: blocks human JMJD2E demethylase activity | JMJD2E catalytic domain, FDH-coupled NADH fluorescence (FDH is formaldehyde dehydrogenase) | Potency, µM (top dose mostly 57.1 µM), for inactives: top-dose activity change, negative = inhibition, hits mostly inhibitors | 230,000 tested, 1.6% active; active means well fitted inhibition curve with a large enough effect, not every such curve was filed as active; inconclusive means small, poorly fitted or top-dose-only effect, or another doubt; inactive means no such curve, though single readings can be large or run the other way;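 further: potency means the concentration at half of the fitted maximal effect; 0% = wells with enzyme and -100% = buffer wells without enzyme; nearly all actives have a fitted effect of over 50% in size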
CtBP-E1A blk: blocks the CtBP interaction with E1A; 340,000 tested, 0.49% active; activity change, % (concentration not given with the values); AID 651724; AlphaScreen GST-E1A/His-CtBP binding, 1536-well; active compounds read low
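Protein mix (5X: 125 nM each GST-E1A, His-CtBP) was incubated with pinned compound 2 h at 37 deg C in dark, in 50 mM Tris pH 8.0 buffer with 300 mM NaCl. Glutathione donor and nickel acceptor beads followed; AlphaScreen signal read after 1 h.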
Starred values were filed as active, the others as inactive; ? = inconclusive; · = no result shown; ! = not confirmed by another sample; [ ] = dose if it differs, or a comment. Unless noted, no stated cut-off is given here; in the data, active means activity change below about -65%; inconclusive means mostly about -30% to -63%; inactive means weaker than that. Unless noted, on the % scale 0 is the no-effect control and ±100 the full control effect.

SMILES | Six1-Eya2 blk | L3MBTL1 inh | KDM4E inh | CtBP-E1A blk
COC(=O)C/C=C/[C@@H](C)[C@H](O)c1ccccc1Br | · | · | 0% | ·
C/C(=N\NC(=O)c1c[nH]c2ccccc12)c1ccc(C)o1 | -79* | · | 2% | -86*
CC(=O)c1ccc(O)c(CSc2nncn2C)c1 | 4 | -1% | ? | 7
O=C(COC(=O)C1CC2CCCC(C1)C2=O)c1cccc(Br)c1 (stereo not drawn) | 3 | 4% | · | ·
O=C1c2ccccc2-c2onc3c(N4CCN(CCO)CC4)cc(N4CCN(C(=O)c5ccco5)CC4)c1c23 | ? | · | · | -75*
CCC(=O)Nc1ccc(Cl)c(-c2nc3ncccc3o2)c1 | -68* | -1% | · | ?
Cc1cccc2sc(NC(=O)C3CCCO3)nc12 (stereo not drawn) | 1 | 1% | 3% | 6
COc1ccc(C2=Nn3c(nnc3-c3cccnc3)SC2)cc1OC | -69* | -10% | -4% | -77*
Cc1ccc(C)c(NC(=O)CCC(=O)N/N=C/c2cc([N+](=O)[O-])ccc2O)c1 | -86* | -4% | ? | ·
COC[C@@H](O)[C@@H](OC)[C@H](OC)[C@H](Cc1c(OC)cc(OC)cc1OC)OC | · | · | -1% | ·
Cc1nc(NC(=O)c2ccco2)sc1-c1csc(Nc2ccc(Cl)cc2Cl)n1 | -12 | 0% | ? | -3
CS(=O)(=O)c1ccc2c(c1)sc1nc(=O)c(/C=C3/C=CC(=O)C(O)=C3)c(N)n12 | -13 | ? | 3.2µM* | 3
COC(=O)c1cccc(C23CC4(C2)[C@H](CN(C)[C@@H]4c2ccccc2)C3c2ccc(Cl)nc2)c1 (stereo partly drawn) | · | · | -4% | ·
CCC(=O)Nc1ccc(C2C(=O)c3ccccc3C2=O)cc1 | -2 | · | · | -15
CCC1=C2CC[C@H]3C(=O)N(C)C(=O)[C@H]3[C@H]2[C@@]2(C)C(=NCC(=O)OC)OC(=O)N2C1=O | · | · | 12% | ·
COc1ccc(OC)c(NC(=O)CSc2ncnc3sc(C)cc23)c1 | ? | · | · | -73*
CCCn1c(Nc2nc3ccccc3n2C)nc2ccccc21 | -1 | 18µM* | ? | -1
C/C(=N\NC(=O)C12CCC(C)(C(=O)O1)C2(C)C)c1ccccc1O (stereo not drawn) | -3 | 3% | 8.9µM* | ?
CC(C)Oc1ccc(/C=N/NC(=O)c2ccc(N(Cc3ccccc3)S(C)(=O)=O)cc2)cc1 | 0 | -2% | ? | 6
Cc1ccc(C2/C(=C(/O)c3ccccc3)C(=O)C(=O)N2CCN2CCOCC2)o1 (stereo not drawn) | 5 | -8% | -2% | 7
CC/C(=N\NC(=O)C(N)=O)c1ccccc1O | -15 | 1% | 8.9µM* | ?
COc1ccc(/C=C(/NC(=O)c2ccco2)C(=O)NCc2ccco2)cc1OC | 5 | · | · | -13
C[C@@]12C(=O)OC(=O)[C@]1(C)[C@H]1CC[C@@H]2O1 | · | · | 7%[25.5 µM] | ·
CN1CCc2c(sc3nc(SCC(=O)N4CCOCC4)n(-c4ccc(Cl)cc4)c(=O)c23)C1 | -14 | · | · | -80*
CC(C)=CCc1c(O)ccc2c1OC(c1ccc(O)c(O)c1)CC2=O (stereo not drawn) | -18 | -23% | ? | 2
SMILES | Six1-Eya2 blk | L3MBTL1 inh | KDM4E inh | CtBP-E1A blk
c1ccc2[nH]c3cc4ncnc4cc3nc2c1 | ? | -22% | ? | -73*
CCCCCCCC/C=C\CCCCCCCC(=O)OCC(CO)OC(=O)CCCCCCC/C=C\CCCCCCCC (stereo not drawn) | · | · | 19% | ·
Cc1ccccc1N=Nc1c(C)[nH]n(-c2ccccc2)c1=O | -5 | -7% | 4% | 2
COc1cc(/C=N/NC(=O)c2ccc(CN3C(=O)c4cccc5cccc3c45)cc2)cc(OC)c1O | 9 | · | 22µM* | 0
CC(=NNc1nc2ccccc2o1)c1cc2ccccc2cn1 | -93* | · | · | -66*
Nc1nc2c([nH]c(=O)n2C2OC(CO)C(O)C2O)c(=O)[nH]1 (stereo not drawn) | · | · | -4% | ·
CN(C)Cc1cc(O)c(CN(C)C)cc1O | ? | 3.2µM* | ? | ·
COc1cccc(CCOC(=O)c2c(-c3ccsc3)oc3c2C(OC(C)=O)CCC3)c1 (stereo not drawn) | 26 | · | · | 25
O=C(O)/C=C/c1cccc(B(O)O)c1 | · | · | -2% | ·
COc1c(O)c(=O)n2c3ccccc3c3ccnc1c32 | -77* | -5% | · | -82*
Cn1nc(C(=O)Nc2nc(-c3ccccn3)cs2)c2ccccc2c1=O | -91* | -19% | · | -91*
CCOc1cc(CNc2ccc3c(c2)OCCO3)cc(Br)c1OCC | -67* | ? | 0% | ?
CCn1c(C)nc2cc(C(=O)N/N=C/c3cccc(O)c3O)ccc21 | -80* | ? | 3.5µM* | -94*
O=C(Nc1ccccc1)/C(=C/c1ccccc1)c1ccccc1 | 9 | -3% | 28µM* | 16
CCc1nc2ccc(C(=O)NCCCn3ccnc3)cn2c1N(C)C(=O)c1cccc(OC)c1 | 5 | · | · | -17
COc1ccc(CNC(=O)C2CCN(S(=O)(=O)c3ccc4nc5c(c(C(=O)O)c4c3)CC(C)CC5)CC2)cc1 (stereo not drawn) | -73* | · | · | -82*
COc1ccc(CCn2c(N)c(S(=O)(=O)c3cccs3)c3nc4ccccc4nc32)cc1OC | -67* | 0% | ? | 8
Cc1[nH][nH]c(=O)c1C(c1ccc(-c2ccccc2C(=O)O)o1)c1c(C)[nH][nH]c1=O | ? | 32µM* | 23% | 1
O=C(NN1C(=O)CSC1=S)C(=O)NN1C(=O)CSC1=S | ? | 0.79µM* | 8.9µM* | ?
CC(C)(CN1CCN(c2ccccc2)CC1)NS(=O)(=O)c1ccccc1 | -6 | -12% | -24% | -20
O=c1nc2c(O)cccn2c2c1c(=O)[nH]c1ccccc12 | -83* | -11% | 11µM* | 4
CN(C)[C@H]1C(=O)C(C(=O)NCN2CCCC2)=C(O)[C@]2(O)C(=O)C3=C(O)c4c(O)cccc4[C@@](C)(O)[C@H]3C[C@@H]12 | · | · | 11µM* | ·
COC1=C(N)C(=O)c2nc(-c3nc(C(=O)O)c(C)c(-c4ccc(OC)c(OC)c4O)c3N)ccc2C1=O | ? | 20µM* | 331% | ?
CCCCCN(C(=O)CCC(=O)OCc1cccc(F)c1)c1c(N)n(CCCC)c(=O)[nH]c1=O | 3 | 4% | · | -2
C=CCOc1c(Br)cc(CNc2ccc3[nH]c(=O)[nH]c3c2)cc1OCC | ? | -14% | -8% | -14
SMILES | Six1-Eya2 blk | L3MBTL1 inh | KDM4E inh | CtBP-E1A blk
Cc1cccc(N/N=C/c2ccc(O)c(O)c2O)c1 | -2 | ? | 3.2µM* | -5
Cc1ccc(O)c(N=Cc2sc3ccccc3c2Cl)c1 | -11 | 0% | 25µM* | -3
Cc1nc(N=Nc2ccc(C(=O)O)cc2)c(COP(=O)(O)O)c(C=O)c1O | · | · | 28µM* | ·
CCCn1nc(C(=O)Nc2nc(-c3ccccn3)cs2)c2ccccc2c1=O | -77* | ? | · | -86*
O=c1nc(N/N=C/c2ccccn2)cn[nH]1 | -91* | 5µM* | 10µM* | -91*
CN(Cc1ccc(Cl)cc1Cl)C(=O)C1CC(=O)N(Cc2ccco2)C1 (stereo not drawn) | 1 | · | · | -2
c1ccc(-c2cncnc2)nc1 | 14 | -2% | · | -17
CCc1ccc(OCC(=O)N/N=C\c2ccco2)c([N+](=O)[O-])c1 | 0 | 35µM* | 16% | 2
COc1ccccc1NC(=O)CSc1nn2c(=O)c(C)nnc2s1 | ? | · | · | -82*
COCCCn1c(=O)/c(=C\c2ccccc2OC(C)C)s/c1=C(/C#N)C(=O)Nc1ccc(C(=O)O)cc1 | 1 | -9% | -8% | -4
CCC(CC)C1C(C#N)=C(N)Oc2cc(C)oc(=O)c21 (stereo not drawn) | 0 | · | 0% | 7
Nc1nc(SCc2ccc([N+](=O)[O-])cc2)c2ncn([C@@H]3O[C@H](CO)[C@H](O)[C@H]3O)c2n1 | · | · | -1% | ·
COc1ccc(C(C#N)N2CCC(c3ccccc3)=N2)cc1 (stereo not drawn) | 2 | · | · | 2
COc1cccc(/C=N/NC(=O)c2ccc([N+](=O)[O-])cc2Cl)c1O | -89* | -9% | 14µM* | -88*

High-throughput results (PubChem BioAssay)
